# Test results reported in article PMC7862700, “An all-to-all approach to the identification of sequence-specific readers for epigenetic DNA modifications on cytosine”.
# Experiments:
# Assay in all cases: DAPPL (digital affinity profiling via proximity ligation, sequencing); 10 mM Tris-HCl pH 7.5, 50 mM NaCl, 1 mM DTT, 4% glycerol, room temperature, 30 min; GST-TFs on glutathione beads, 16-mer random dsDNA library, 0.1% formaldehyde crosslink after washing; high values mean tight binding
# FLI1 = biological target: T1, FLI1 (Homo sapiens, UniProt Q01543 1-452); conditions: protein: recombinant; tags: N-terminal GST; dsDNA, one strand shown
# T1 sequence: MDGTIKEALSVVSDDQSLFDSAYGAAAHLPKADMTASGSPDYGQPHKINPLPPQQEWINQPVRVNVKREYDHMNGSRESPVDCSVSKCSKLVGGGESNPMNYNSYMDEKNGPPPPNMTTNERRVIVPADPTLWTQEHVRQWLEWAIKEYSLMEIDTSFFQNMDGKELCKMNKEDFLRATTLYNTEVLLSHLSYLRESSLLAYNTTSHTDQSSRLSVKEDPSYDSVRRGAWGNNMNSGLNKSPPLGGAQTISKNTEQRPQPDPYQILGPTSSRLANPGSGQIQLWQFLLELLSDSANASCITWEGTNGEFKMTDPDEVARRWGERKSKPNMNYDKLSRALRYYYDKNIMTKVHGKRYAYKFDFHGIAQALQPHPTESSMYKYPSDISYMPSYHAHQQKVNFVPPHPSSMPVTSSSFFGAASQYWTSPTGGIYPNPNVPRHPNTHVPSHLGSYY
# Method in brief: (§1)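 Pools were built from human transcription factors expressed in yeast as GST fusions, captured on glutathione beads and DNA-barcoded, along with a tag-only sample. Incubation with 200 nmole of a 16-mer random double-stranded DNA library lasted 30 min at room temperature in Tris/NaCl/DTT/glycerol buffer, and was followed by washing, 0.1% formaldehyde crosslinking, proximity ligation, PCR amplification and Illumina NextSeq500 sequencing. Binding signal is the quotient of each hexamer's read frequency for a factor and its frequency for the tag-only sample.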
# ELK1 = biological target: T2, ELK1 (Homo sapiens, UniProt P19419 1-428); conditions: protein: recombinant; tags: N-terminal GST; dsDNA, one strand shown
# T2 sequence: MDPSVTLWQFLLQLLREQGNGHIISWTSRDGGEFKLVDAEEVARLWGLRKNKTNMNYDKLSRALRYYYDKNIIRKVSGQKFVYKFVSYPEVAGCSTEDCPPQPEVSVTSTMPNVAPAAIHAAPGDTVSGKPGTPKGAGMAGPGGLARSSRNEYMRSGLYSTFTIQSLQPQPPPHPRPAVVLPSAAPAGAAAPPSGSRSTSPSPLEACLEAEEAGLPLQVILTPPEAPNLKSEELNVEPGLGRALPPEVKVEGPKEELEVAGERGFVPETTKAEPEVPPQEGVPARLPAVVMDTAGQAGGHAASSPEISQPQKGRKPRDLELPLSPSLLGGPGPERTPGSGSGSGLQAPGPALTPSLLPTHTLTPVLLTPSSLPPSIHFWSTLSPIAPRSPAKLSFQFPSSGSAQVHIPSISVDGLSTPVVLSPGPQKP
# Method in brief: as §1
# GABPA = biological target: T3, GABPA (Homo sapiens, UniProt Q06546 1-454); conditions: protein: recombinant; tags: N-terminal GST; dsDNA, one strand shown
# T3 sequence: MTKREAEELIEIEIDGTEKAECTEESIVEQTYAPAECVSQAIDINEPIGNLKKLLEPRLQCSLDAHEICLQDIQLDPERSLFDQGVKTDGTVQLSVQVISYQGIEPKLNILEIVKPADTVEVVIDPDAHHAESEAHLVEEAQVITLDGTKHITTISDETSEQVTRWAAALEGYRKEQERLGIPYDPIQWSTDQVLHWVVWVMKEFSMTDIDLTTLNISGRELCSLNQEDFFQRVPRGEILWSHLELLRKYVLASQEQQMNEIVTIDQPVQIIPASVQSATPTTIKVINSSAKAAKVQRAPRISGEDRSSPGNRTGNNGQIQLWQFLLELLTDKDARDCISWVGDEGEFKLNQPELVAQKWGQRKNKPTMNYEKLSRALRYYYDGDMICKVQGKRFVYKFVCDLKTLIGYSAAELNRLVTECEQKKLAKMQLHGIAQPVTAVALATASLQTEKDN
# Method in brief: as §1
# ERG = biological target: T4, ERG (Homo sapiens, UniProt P11308 1-479); conditions: protein: recombinant; tags: N-terminal GST; dsDNA, one strand shown
# T4 sequence: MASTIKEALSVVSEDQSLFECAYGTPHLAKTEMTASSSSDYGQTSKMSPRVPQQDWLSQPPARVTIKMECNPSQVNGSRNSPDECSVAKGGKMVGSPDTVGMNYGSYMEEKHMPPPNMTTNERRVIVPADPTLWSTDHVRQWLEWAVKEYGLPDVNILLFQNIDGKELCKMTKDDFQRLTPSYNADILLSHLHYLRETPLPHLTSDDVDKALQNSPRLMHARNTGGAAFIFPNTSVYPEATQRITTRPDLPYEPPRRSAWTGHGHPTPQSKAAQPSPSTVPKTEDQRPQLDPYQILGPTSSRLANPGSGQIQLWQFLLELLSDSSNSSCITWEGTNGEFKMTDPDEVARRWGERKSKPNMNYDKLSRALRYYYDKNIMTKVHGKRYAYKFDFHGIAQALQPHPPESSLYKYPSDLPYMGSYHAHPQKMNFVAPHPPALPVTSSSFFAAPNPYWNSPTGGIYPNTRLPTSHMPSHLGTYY
# Method in brief: as §1
# ELF1 = ELF1 (Homo sapiens, UniProt P32519 1-619); conditions: protein: recombinant; tags: N-terminal GST; dsDNA, one strand shown
# Method in brief: as §1
# EHF = biological target: T5, EHF (Homo sapiens, UniProt Q9NZC4 1-300); conditions: protein: recombinant; tags: N-terminal GST; dsDNA, one strand shown
# T5 sequence: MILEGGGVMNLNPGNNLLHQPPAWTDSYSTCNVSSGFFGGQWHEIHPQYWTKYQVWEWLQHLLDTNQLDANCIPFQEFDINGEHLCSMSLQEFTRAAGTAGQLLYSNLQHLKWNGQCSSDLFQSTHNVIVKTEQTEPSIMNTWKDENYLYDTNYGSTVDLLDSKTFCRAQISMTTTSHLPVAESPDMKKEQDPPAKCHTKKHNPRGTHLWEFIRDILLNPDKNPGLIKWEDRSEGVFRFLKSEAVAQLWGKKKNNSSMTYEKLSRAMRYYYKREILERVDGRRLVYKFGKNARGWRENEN
# Method in brief: as §1
# SPI1 = SPI1 (Homo sapiens, UniProt P17947 1-270); conditions: protein: recombinant; tags: N-terminal GST; dsDNA, one strand shown
# Method in brief: as §1
# SPIB = SPIB (Homo sapiens, UniProt Q01892 1-262); conditions: protein: recombinant; tags: N-terminal GST; dsDNA, one strand shown
# Method in brief: as §1
# ELK3 = biological target: T6, ELK3 (Homo sapiens, UniProt P41970 1-407); conditions: protein: recombinant; tags: N-terminal GST; dsDNA, one strand shown
# T6 sequence: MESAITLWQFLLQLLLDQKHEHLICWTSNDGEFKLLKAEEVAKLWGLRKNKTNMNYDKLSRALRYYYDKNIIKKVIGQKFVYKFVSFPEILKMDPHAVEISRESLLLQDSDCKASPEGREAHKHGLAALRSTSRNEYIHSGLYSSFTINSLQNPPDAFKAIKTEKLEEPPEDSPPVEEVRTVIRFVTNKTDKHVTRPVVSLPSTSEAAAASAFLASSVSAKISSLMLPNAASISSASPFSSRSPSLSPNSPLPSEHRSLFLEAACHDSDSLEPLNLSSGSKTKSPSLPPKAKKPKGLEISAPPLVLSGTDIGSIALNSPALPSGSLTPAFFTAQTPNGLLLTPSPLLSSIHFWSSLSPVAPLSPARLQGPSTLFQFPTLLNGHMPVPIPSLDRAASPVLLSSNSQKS
# Method in brief: as §1
# FEV = biological target: T7, FEV (Homo sapiens, UniProt Q99581 1-238); conditions: protein: recombinant; tags: N-terminal GST; dsDNA, one strand shown
# T7 sequence: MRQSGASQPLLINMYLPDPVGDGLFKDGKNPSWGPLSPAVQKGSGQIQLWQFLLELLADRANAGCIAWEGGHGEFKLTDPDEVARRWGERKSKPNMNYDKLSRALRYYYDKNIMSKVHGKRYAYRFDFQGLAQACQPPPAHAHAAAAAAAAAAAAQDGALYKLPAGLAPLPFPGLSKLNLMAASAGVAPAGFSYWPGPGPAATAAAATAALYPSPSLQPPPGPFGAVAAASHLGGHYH
# Method in brief: as §1
# ETV5 = ETV5 (Homo sapiens, UniProt P41161 1-510); conditions: protein: recombinant; tags: N-terminal GST; dsDNA, one strand shown
# Method in brief: as §1
# HSF1 = HSF1 (Homo sapiens, UniProt Q00613 1-529); conditions: protein: recombinant; tags: N-terminal GST; chain copies: 3; dsDNA, one strand shown
# Method in brief: as §1
# SPIC = biological target: T8, SPIC (Homo sapiens, UniProt Q8N5J4 1-248); conditions: protein: recombinant; tags: N-terminal GST; dsDNA, one strand shown
# T8 sequence: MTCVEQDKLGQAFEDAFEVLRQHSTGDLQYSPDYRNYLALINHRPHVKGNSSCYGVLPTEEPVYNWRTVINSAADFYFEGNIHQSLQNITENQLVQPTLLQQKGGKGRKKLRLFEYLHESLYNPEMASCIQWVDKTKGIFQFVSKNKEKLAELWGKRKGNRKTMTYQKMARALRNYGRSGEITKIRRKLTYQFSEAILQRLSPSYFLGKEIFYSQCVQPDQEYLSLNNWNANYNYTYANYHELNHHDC
# Method in brief: as §1
# ELF4 = ELF4 (Homo sapiens, UniProt Q99607 1-663); conditions: protein: recombinant; tags: N-terminal GST; dsDNA, one strand shown
# Method in brief: as §1
# ELK4 = biological target: T9, ELK4 (Homo sapiens, UniProt P28324-2 1-405); conditions: protein: recombinant; tags: N-terminal GST; dsDNA, one strand shown
# T9 sequence: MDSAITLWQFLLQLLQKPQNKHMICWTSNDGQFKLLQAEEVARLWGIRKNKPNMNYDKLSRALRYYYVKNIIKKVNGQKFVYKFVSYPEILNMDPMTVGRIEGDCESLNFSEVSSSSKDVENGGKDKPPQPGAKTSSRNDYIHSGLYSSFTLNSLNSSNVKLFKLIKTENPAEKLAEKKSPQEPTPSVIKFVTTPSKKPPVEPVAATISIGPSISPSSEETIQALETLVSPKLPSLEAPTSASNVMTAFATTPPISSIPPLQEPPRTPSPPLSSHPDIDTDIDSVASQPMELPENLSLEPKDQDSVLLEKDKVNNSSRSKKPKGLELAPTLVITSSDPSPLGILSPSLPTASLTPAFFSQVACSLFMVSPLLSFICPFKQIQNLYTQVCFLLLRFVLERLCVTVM
# Method in brief: as §1
# ETV2 = biological target: T10, ETV2 (Homo sapiens, UniProt O00321 1-342); conditions: protein: recombinant; tags: N-terminal GST; dsDNA, one strand shown
# T10 sequence: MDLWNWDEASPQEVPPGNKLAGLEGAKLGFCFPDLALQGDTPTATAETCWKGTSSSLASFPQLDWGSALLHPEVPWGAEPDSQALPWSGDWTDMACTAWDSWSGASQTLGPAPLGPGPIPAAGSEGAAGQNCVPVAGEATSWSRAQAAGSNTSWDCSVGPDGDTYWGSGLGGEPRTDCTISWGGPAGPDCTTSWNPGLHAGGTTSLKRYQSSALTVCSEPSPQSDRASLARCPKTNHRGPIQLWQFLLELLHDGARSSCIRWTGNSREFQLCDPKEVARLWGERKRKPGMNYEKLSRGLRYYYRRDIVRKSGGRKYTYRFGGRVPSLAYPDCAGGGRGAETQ
# Method in brief: as §1
# ELF3 = biological target: T11, ELF3 (Homo sapiens, UniProt P78545 1-371); conditions: protein: recombinant; tags: N-terminal GST; dsDNA, one strand shown
# T11 sequence: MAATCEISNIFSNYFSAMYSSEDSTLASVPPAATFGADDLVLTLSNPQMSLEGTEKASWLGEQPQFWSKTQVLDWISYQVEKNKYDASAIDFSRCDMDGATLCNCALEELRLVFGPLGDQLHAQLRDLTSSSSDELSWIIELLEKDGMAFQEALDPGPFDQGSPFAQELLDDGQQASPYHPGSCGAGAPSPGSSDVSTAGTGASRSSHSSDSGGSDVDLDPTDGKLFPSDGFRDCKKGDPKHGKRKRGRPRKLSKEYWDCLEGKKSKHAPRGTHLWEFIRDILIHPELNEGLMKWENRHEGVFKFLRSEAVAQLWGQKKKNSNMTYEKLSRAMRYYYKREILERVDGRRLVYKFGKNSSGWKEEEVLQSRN
# Method in brief: as §1
# CRX = CRX (Homo sapiens, UniProt O43186 1-299); conditions: protein: recombinant; tags: N-terminal GST; dsDNA, one strand shown
# Method in brief: as §1
# ETV1 = ETV1 (Homo sapiens, UniProt P50549 1-477); conditions: protein: recombinant; tags: N-terminal GST; dsDNA, one strand shown
# Method in brief: as §1
# Chain of SPIB (Q01892 whole entry): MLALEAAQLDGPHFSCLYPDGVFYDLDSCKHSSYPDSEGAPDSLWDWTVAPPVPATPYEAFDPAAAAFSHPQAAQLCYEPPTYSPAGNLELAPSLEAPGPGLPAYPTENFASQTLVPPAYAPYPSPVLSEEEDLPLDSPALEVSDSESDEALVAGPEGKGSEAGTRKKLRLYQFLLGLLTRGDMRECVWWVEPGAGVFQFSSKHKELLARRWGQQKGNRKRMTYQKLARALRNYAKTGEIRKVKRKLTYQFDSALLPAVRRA
# Chain of HSF1 (Q00613 whole entry): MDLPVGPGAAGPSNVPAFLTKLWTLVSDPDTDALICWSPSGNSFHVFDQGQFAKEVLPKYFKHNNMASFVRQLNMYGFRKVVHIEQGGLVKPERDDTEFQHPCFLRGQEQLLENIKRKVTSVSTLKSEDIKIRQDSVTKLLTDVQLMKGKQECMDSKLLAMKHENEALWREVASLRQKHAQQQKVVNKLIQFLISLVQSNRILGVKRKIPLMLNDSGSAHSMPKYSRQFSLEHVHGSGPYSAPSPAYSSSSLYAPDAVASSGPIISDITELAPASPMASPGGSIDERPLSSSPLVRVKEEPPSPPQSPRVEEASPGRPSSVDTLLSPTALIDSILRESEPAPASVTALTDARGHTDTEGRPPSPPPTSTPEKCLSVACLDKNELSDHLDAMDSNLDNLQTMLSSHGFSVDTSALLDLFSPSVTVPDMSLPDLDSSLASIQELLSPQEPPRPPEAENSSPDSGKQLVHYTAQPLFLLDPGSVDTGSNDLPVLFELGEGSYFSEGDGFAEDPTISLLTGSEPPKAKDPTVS
# Chain of CRX (O43186 whole entry): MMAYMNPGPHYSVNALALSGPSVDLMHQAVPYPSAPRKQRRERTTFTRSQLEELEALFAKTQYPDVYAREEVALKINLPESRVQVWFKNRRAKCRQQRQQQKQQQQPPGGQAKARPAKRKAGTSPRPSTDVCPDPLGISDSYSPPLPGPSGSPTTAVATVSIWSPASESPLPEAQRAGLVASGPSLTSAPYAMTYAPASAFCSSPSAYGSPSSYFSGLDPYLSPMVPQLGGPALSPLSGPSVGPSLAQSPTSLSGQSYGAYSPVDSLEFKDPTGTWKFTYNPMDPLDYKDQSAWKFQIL
# Chain of ETV5 (P41161 whole entry): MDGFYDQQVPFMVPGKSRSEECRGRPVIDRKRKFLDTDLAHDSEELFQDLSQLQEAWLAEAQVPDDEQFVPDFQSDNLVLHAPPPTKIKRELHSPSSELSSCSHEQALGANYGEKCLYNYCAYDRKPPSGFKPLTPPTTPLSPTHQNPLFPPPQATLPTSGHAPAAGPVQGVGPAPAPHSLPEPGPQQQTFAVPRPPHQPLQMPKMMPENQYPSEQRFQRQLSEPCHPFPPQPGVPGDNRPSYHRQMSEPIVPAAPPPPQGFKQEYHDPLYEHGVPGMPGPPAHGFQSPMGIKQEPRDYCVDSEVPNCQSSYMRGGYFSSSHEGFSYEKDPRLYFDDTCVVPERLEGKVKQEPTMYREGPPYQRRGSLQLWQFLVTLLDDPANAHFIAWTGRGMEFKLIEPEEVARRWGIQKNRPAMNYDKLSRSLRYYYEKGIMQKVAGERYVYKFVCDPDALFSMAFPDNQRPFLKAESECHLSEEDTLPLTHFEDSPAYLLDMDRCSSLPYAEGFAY
# Chain of ELF4 (Q99607 whole entry): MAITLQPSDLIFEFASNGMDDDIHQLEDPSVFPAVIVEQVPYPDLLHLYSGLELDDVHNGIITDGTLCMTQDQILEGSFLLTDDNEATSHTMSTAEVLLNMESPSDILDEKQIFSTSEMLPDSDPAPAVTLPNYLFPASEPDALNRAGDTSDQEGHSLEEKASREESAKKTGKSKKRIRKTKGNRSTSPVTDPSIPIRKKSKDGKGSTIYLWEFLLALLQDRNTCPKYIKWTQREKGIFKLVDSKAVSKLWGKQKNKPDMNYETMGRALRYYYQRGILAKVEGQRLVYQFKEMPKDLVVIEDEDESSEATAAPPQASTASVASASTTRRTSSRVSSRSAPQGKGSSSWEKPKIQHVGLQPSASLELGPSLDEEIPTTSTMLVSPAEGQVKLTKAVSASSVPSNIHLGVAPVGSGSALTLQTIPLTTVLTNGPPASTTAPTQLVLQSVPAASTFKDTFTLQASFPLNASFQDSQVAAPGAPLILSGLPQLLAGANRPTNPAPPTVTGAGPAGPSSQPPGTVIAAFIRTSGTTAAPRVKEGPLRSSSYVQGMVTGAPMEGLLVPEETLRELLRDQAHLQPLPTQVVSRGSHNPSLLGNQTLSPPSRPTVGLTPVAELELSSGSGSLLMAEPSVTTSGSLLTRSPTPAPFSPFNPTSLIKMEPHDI
# Chain of ELF1 (P32519 whole entry): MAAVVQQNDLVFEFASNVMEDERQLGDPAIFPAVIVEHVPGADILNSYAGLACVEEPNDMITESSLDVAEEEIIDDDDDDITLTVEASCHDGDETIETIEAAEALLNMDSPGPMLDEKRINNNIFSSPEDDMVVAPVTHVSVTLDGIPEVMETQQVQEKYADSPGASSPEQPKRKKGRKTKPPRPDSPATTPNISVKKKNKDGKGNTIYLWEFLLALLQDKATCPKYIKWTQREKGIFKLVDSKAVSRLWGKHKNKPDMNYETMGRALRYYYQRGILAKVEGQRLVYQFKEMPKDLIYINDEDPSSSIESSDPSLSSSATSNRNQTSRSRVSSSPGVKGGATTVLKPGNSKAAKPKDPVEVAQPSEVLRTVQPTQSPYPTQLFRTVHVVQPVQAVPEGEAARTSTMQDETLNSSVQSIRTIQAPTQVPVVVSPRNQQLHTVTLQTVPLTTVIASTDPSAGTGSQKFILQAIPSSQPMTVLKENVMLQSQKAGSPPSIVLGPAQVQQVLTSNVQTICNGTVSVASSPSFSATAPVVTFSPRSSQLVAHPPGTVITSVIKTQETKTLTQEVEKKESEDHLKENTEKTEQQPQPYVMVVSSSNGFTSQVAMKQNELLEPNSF
# Chain of ETV1 (P50549 whole entry): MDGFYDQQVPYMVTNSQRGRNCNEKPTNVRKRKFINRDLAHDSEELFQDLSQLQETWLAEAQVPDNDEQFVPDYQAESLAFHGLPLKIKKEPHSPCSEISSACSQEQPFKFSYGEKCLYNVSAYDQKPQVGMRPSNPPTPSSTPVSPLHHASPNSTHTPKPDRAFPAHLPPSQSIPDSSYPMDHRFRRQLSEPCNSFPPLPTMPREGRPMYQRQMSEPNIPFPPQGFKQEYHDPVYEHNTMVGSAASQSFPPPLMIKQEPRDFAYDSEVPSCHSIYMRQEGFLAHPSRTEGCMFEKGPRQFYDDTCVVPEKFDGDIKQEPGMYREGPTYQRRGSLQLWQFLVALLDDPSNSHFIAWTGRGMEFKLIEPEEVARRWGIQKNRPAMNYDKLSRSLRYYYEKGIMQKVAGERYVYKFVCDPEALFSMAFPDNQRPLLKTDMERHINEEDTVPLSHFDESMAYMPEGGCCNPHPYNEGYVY
sequence,measurement,setting,value
ATATGG,binding signal,FLI1,"1.13 fold enrichment (6-mer frequency, TF over GST control)"
same,binding signal,ELK1,"1.31 fold enrichment (6-mer frequency, TF over GST control)"
same,binding signal,GABPA,"1.28 fold enrichment (6-mer frequency, TF over GST control)"
same,binding signal,ERG,"1.36 fold enrichment (6-mer frequency, TF over GST control)"
same,binding signal,ELF1,"1.26 fold enrichment (6-mer frequency, TF over GST control)"
same,binding signal,EHF,"1.27 fold enrichment (6-mer frequency, TF over GST control)"
same,binding signal,SPI1,"1.17 fold enrichment (6-mer frequency, TF over GST control)"
same,binding signal,SPIB,"1.24 fold enrichment (6-mer frequency, TF over GST control)"
same,binding signal,ELK3,"1.25 fold enrichment (6-mer frequency, TF over GST control)"
same,binding signal,FEV,"1.25 fold enrichment (6-mer frequency, TF over GST control)"
same,binding signal,ETV5,"1.3 fold enrichment (6-mer frequency, TF over GST control)"
same,binding signal,HSF1,"1.17 fold enrichment (6-mer frequency, TF over GST control)"
same,binding signal,SPIC,"1.41 fold enrichment (6-mer frequency, TF over GST control)"
same,binding signal,ELF4,"1.35 fold enrichment (6-mer frequency, TF over GST control)"
same,binding signal,ELK4,"1.36 fold enrichment (6-mer frequency, TF over GST control)"
same,binding signal,ETV2,"1.13 fold enrichment (6-mer frequency, TF over GST control)"
same,binding signal,ELF3,"1.36 fold enrichment (6-mer frequency, TF over GST control)"
same,binding signal,CRX,"1.19 fold enrichment (6-mer frequency, TF over GST control)"
same,binding signal,ETV1,"1.17 fold enrichment (6-mer frequency, TF over GST control)"
